In PubChem BioAssay AID652017 (The Scripps Research Institute Molecular Screening Center, 2013):
Hit rate of the full screen: of about 370,000 compounds, about 3,800 (1%) were called active. The sample as a whole holds a higher share of actives than the screen did. Values without a mark were called inactive. Rule as the data show it: active = activation above about 7.8%; inactive = the rest.

experiment: SMARCA2 (BRM) function activators, primary screen, cell-based, luminescence, high throughput (AID 652017); settings: MG213 cells, MMTV-luciferase reporter, dexamethasone, overnight; at 9.1 µM; hits give high values;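 also: 0% = vehicle wells and 100% = reference activator wells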

Compound | activation
O=C(Cn1nc(CNc2ccc(Cl)cc2)[n+]2c1CCCCC2)c1ccc(Cl)cc1 | -6.64%
CCOC(=O)Nc1ccc(NC(=O)OCC)cc1 | 11.1% (active)
C=CCN1C(=O)[C@@H](CC(=O)NCCCCc2ccccc2)[C@]2(C(=O)OCC)CCCCC/C=C/12 | -5.79%
O=C(C1CCC1)N1CCN(S(=O)(=O)c2ccc([N+](=O)[O-])cc2)CC1 | 9.83% (active)
CCOC(=O)c1nnn2c1nc(N1CCN(c3ccccc3)CC1)c1ccccc12 | -2.86%
CCCn1c(=O)c2ccccc2n2c(SCC(=O)/C(C#N)=C(\C)N)nnc12 | 9.35% (active)
Cc1cccc(-n2c(O)c(C=Nc3ccccc3N)c(=O)[nH]c2=O)c1 | 9.92% (active)
Cc1ccc(-n2c(SCC(=O)Nc3ccc(S(=O)(=O)Nc4nccs4)cc3)nnc2-c2ccccn2)cc1 | -6.25%
COC(C(=O)Nc1ccc(S(=O)(=O)Nc2ccc(C)c(C)c2)cc1)c1ccccc1 (configuration not stated) | -2.54%
Cc1nc2cc(S(=O)(=O)C(F)(F)F)ccc2s1 | 5.28%
C=C(C)C#CC(Cc1ccccc1)N(CC1CC1)/C(N)=N/C(=O)OCc1ccccc1 (configuration not stated) | -1.63%
COc1ccc(-c2cc(-c3nnc(SCC(=O)Nc4cccc5ccccc45)n3N)[nH]n2)cc1 | -3.63%
CCOC(=O)c1cccc(NC(=O)CN(C)S(=O)(=O)c2ccc(-c3cocn3)s2)c1 | -7.26%
COc1ccc2c(C(C)c3ccc(N)cc3)cn(C)c2c1 (configuration not stated) | -3.82%
Cc1ccc(/C=N/NC(=O)c2sccc2OCc2ccc(F)cc2)cc1 | 3.74%
CC(C)c1ccc(S(=O)(=O)NC2CCCC2)cc1 | -1.52%
O=C(NCc1ccccc1)c1onc(CSc2nc3ccccc3[nH]2)c1C(=O)NCc1ccccc1 | -0.17%
CSc1ccc(C=Nn2c(-c3ccc(F)cc3)n[nH]c2=S)cc1 | -5.15%
Cc1ccc(-n2c(SCC(=O)Nc3cccc4ccccc34)nnc2-c2ccco2)cc1 | -1.08%
CC(c1ccc(N)cc1)c1cn(C)c2ccccc12 (configuration not stated) | 2.03%
C[C@@H]1COc2cccc(N3CCCC3)c2S(=O)(=O)N1C | -1.71%

Compound | activation
CC(=O)c1sc(NC(=O)c2ccc(C)cc2)nc1C | 9.69% (active)
COC(=O)C1CN(Cc2ccc(F)cc2)CCS(=O)(=O)N1Cc1ccc(Cl)cc1 (configuration not stated) | -2.03%
O=C(NCCCn1ccnc1)c1cc2c(s1)CCCC2 | -1.02%
CC(OC(=O)CNC(=O)c1ccco1)C(=O)Nc1ccc(Cl)cn1 (configuration not stated) | -2.28%
C=CCN(C)CC#Cc1ccccc1 | 0.78%
COC(=O)C1CN(CC(C)C)CCS(=O)(=O)N1Cc1ccc(C)cc1 (configuration not stated) | -1.21%
Cc1cc(NS(=O)(=O)c2ccc(NC(=O)CSc3nnc(-c4ccc(C(C)(C)C)cc4)n3Cc3ccco3)cc2)nc(C)n1 | -2%
CCn1c2ccc(F)cc2c2nnc(SCCN3CCOCC3)nc21 | 0.99%
Cc1nnc(NC(=O)Cn2c(=O)sc3ccccc32)s1 | 8.41% (active)
CC(C)(C)c1ccc(CSc2nnc(-c3cccs3)o2)cc1 | -1.53%
CC(C)CNc1cccc2c1S(=O)(=O)N(Cc1cn(Cc3ccccc3C(F)(F)F)nn1)Cc1ccccc1O2 | -2.65%
O=S(=O)(Cc1ccccc1)c1nc2ccccc2n1Cc1ccccn1 | 7.86% (active)
CC1(C)O[C@@H]2CC3C4C[C@H](F)C5=CC(=O)C=CC5(C)C4C(O)CC3(C)[C@]2(C(=O)CO)O1 (some centres not stated) | -1.35%
Cc1ccc(C(=O)Nc2nc(N)n(-c3ccccc3)n2)cc1 | -1.21%
CN(C)C(CNC(=O)c1ccc(OCc2cn3ccccc3n2)cc1)c1ccco1 (configuration not stated) | 11.2% (active)
COc1ccc(C)cc1NC(=O)c1cc(-c2ccccc2)nc2c1cnn2C(C)C | -4.75%
Cc1ccsc1C(=O)NC1CCCCC1C (configuration not stated) | -1.24%
CC(=O)OC12CCCN(C1)/C(=C/c1ccncc1)C2 (configuration not stated) | -3.2%
CN1CCC[C@@H]1CCO[C@](C)(c1ccccc1)c1ccc(Cl)cc1 | -5.64%
COC(=O)c1cc(S(=O)(=O)N2CCN(c3ccccc3C)CC2)cn1C | -6.95%
C#CCCN([C@H](C(=O)OC)C(C)C)S(=O)(=O)c1ccc(F)cc1Br | 0.37%
